Screen size: about 320,000 compounds; about 2,100 (0.66%) were called active. Not shown: some 53% with an inconclusive outcome. The call rests on the fitted dose curve; in most records, active means well fitted inhibition curve with a large enough effect in the signal ratio, with a control signal flat (not every such curve was filed as active); inconclusive means small, poorly fitted or top-dose-only effect, or effect the other way, or a change in a side signal; inactive means flat fitted curve, though single readings scatter; the % refers to the signal ratio. For the sample, actives were picked, then their nearest neighbours and some compounds at random.
Potency means the concentration at half of the fitted maximal effect.

The nature of this assay: qHTS Assay for Lipid Storage Modulators in Drosophila S3 Cells.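 On cell number change: cells counted by Cell Tracker Red CMTPX staining in the red channel.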 Particulars: BODIPY lipid droplet fluorescence, 18-24 h, cells fed with added oleic acid; cell number change: measured here: cell count max response; series mostly up to 46.1 µM. The method, boiled down:
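Laser-scanning cytometry quantifies lipid droplet accumulation (500–530 nm total intensity; droplet/cell object ratio) in oleic acid-fed (400 uM added) Drosophila S3 cells treated with a concentration series. 20 uM Triacsin C defined 100% inhibition.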
With `CC(C)Cn1c(/C=N/Nc2nc3ccccc3[nH]2)nc2ccccc21`, the Potency entry is “inactive” and the cell number change was determined as -7.46%.
For the molecule `COc1ccc(Br)cc1CNC(=O)CCC(=O)n1nc(C)c2ccccc21`, the Potency entry is “inactive” and the cell number change was determined as -11.3%.
For the molecule `CCCS(=O)(=O)N1CCN(C(=O)c2cccnc2)CC1`, the Potency entry was “inactive”.
With `C[C@H](NC(=O)c1nc[nH]c1C(=O)N[C@@H](Cc1ccccc1)C(=O)OC(C)(C)C)C(=O)OCc1ccccc1`, the Potency was 14.6 µM (active) and the cell number change was 26.3%.
Turning to `CC1Sc2ccc(S(=O)(=O)CCC(=O)NC3CCCCC3C)cc2NC1=O` (stereo not drawn), the Potency entry is “inactive” and the cell number change is 7.41%.
In the case of `O=C(CCc1nnc2n(Cc3ccc(Cl)cc3)c(=O)c3ccccc3n12)NCCCN1CCOCC1`, the Potency entry was “inactive”.
`COc1ccc(-c2csc3ncnc(N4CCN(c5ccc(OC)cc5)CC4)c23)cc1`: the Potency result was “inactive” and the cell number change was 11.5%.
Consider `CCc1nnc(NC(=O)C2CC(=O)N(C3CCCC3)C2)s1` (stereo not drawn), for which the Potency result was “inactive” and the cell number change was determined as 8.4%.
As to `O=C(Sc1cccc2cccnc12)c1ccccc1Br`, the Potency is 7.31 µM (active) and the cell number change was 4.44%.
Consider `NNC(=O)COc1ccc2oc3c(c2c1)CCCC3`, for which the Potency entry is “inactive” and the cell number change was 10.5%.
Consider `CCCc1cc(=O)oc2cc(OCC(=O)NCCc3c[nH]c4ccc(OC)cc34)ccc12`, for which the Potency is 8.2 µM (active) and the cell number change is -12%.
With `CCOc1cc(C(=S)N2CCN(C)CC2)ccc1OCC(=O)N1CCOCC1`, the Potency result was “inactive” and the cell number change came out at -0.877%.
On to `COc1ccc(C(=O)N/C(=C\c2cn(C)c3ccccc23)C(=O)N2CCOCC2)cc1`, for which the Potency result is “inactive” and the cell number change was 8.73%.
In the case of `Nc1c(Cl)cc(C2=NCCn3c2c2ccc([N+](=O)[O-])cc2[n+]3[O-])cc1Cl`, the Potency entry was “inactive” and the cell number change turned out to be -13.5%.
Take `COC(=O)c1c(NC(=O)CC2Nc3ccccc3NC2=O)sc(C)c1C` (stereo not drawn): the Potency result was “inactive” and the cell number change came out at 18.7%.
In the case of `C(=NC12CN3CN(CN(C3)C1)C2)c1ccc2c(c1)OCO2`, the Potency is 25.9 µM (active) and the cell number change is -2.59%.
For `Cc1nc(C)c(C(=O)OCC(=O)Nc2cccc(C)c2C)s1`, the Potency was 16.4 µM (active) and the cell number change was -21.3%.
Turning to `Cc1ccc(Nc2cc(C)nc(-c3ccccc3)n2)cc1`, the Potency result is “inactive”.
Turning to `Fc1ccc(CN2CCN(C(c3ccccc3)c3ccccc3)CC2)cc1`, the Potency was 16.4 µM (active) and the cell number change was -21.3%.
With `O=C(CNS(=O)(=O)c1ccccc1)OCC(=O)c1ccc(F)cc1`, the Potency result was “inactive” and the cell number change came to 14.3%.
The like results for `COc1cccc(NC(=O)CN(C)C(=O)c2cn(-c3ccccc3)nc2-c2cccnc2)c1` were, in that order, “inactive” and -3.75%.
Turning to `O=C(NCn1cnccc1=O)c1ccccc1`, the Potency is 20.6 µM (active) and the cell number change was 1.39%.
Taken in the same sequence, the figures for `CC1CN(C(=O)c2ccc(C(=O)c3ccccc3)cc2)CC(C)O1` (stereo not drawn) were “inactive” and -18.7%.
The like results for `COC(=O)C(C)SC1=N/C(=C/c2ccc(-n3cncn3)cc2)C(=O)N1` (stereo not drawn) were, in that order, “inactive” and -12.1%.
Taken in the same sequence, the figures for `CCOC(=O)C1CCN(S(=O)(=O)c2ccc(-c3ccccn3)s2)CC1` were “inactive” and 18.1%.
With `COc1ccccc1C(=O)Nc1sc2c(c1C(N)=O)CCCC2`, the Potency entry was “inactive” and the cell number change is -22.3%.
As for `CS(=O)(=O)c1cccc(C(=O)NCc2ccccc2)c1`, the Potency entry is “inactive”.
With `CCCOc1ccc(N2C(=O)CC(N3CCOCC3)C2=O)cc1` (stereo not drawn), the Potency result is “inactive” and the cell number change stood at 5.36%.
Take `C=CCN1c2ccccc2[C@]23C[C@@H](C(=O)OC)N=C2NC(C(=O)OC)=C(C(=O)OC)[C@H]13`: the Potency entry is “inactive” and the cell number change turned out to be 33.7%.
`O=C(Nc1nc2ccccc2[nH]1)c1cccc([N+](=O)[O-])c1`: the Potency entry is “inactive” and the cell number change amounted to -8.28%.
Consider `CCCN(CCC)Cc1c(C(=O)N/N=C/c2c[nH]c3ccccc23)nnn1-c1nonc1N`, for which the Potency entry was “inactive” and the cell number change stood at 9.46%.
